SKKanGAS inh – S. pyogenes SKKanGAS growth inhibitors in kanamycin, primary screen, streptokinase expression inhibitor project, SKKanGAS strain, BacTiter-Glo luminescence; 6 h; inhibition, % at 7.5 µM; actives 1.3% (n = 300,000);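 active means mean replicate score, as percent of positive control median, at least 50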;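 further: strain carries kanamycin resistance gene driven by streptokinase promoter and grows in 40 µg/ml kanamycin; loss of luminescence reflects streptokinase promoter inhibition or plain growth inhibition; 0% = median of DMSO wells and 100% = positive control at its reference dose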
TPT1 inhibitor – Candida albicans TPT1 enzyme inhibitors, primary screen, biochemical, fluorescence polarization; tRNA 2'-phosphotransferase TPT1 (Candida albicans SC5314); recombinant caTPT1, FP RNA substrate dephosphorylation; inhibition, % at 5 µM; actives 0.81% (n = 300,000); AID 1962, 2009;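 active means inhibition above the mean of all tested compounds plus 3 SD, set per screening campaign, cut at about 24% in these data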;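 further: plate controls were DMSO alone for no effect and ferristatin control at 100 nM for full effect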
WT yeast gro inh – growth inhibition of WT strain, primary screen, mitochondrial fusion inhibitor project, WT and mutant strains, chemical genetic | inhibition, % at 10 µM | actives 2.1% (n = 190,000) | mitochondrial fusion phenotypic screen; in the data active means inhibition above about 58%; tested in S. cerevisiae
PHOSPHO1 block – PubChem AID 1565; inhibition, % at 13.3 µM; actives 1.1% (n = 290,000); recombinant PHOSPHO1, absorbance phosphatase assay; in the data active means inhibition above about 60%
Rtt109 HAT inh – inhibitors of C. albicans Rtt109/Vps75 HAT, primary screen, biochemical, ThioGlo CoA-SH fluorescence, plate reader; Histone acetyltransferase RTT109 (Candida albicans (strain SC5314 / ATCC MYA-2876)), …; purified Rtt109/Vps75, 4 h; inhibition, % at 34.9 µM; actives 0.16% (n = 330,000);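 active means inhibition of at least 50% in every replicate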
Target sequence (Q5AAJ8 whole entry, looked up): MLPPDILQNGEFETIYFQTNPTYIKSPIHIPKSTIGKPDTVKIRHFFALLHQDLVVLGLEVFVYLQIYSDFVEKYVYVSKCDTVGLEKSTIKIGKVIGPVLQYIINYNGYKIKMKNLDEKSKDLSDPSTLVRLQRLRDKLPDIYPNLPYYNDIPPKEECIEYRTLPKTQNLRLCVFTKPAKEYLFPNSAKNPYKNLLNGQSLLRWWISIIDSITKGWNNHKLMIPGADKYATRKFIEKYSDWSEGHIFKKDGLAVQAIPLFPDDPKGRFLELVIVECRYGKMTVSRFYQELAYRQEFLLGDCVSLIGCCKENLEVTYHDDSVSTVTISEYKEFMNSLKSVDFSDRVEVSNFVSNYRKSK
Platelet DG rel – inhibitors of platelet dense granule secretion, primary screen, cell-based, MLPCN, human platelets | human platelet-rich plasma, SFLLRN dense granule ATP release, luminescence | inhibition, %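 (compounds screened at 7.5 µM in platelet-rich plasma)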 | actives 0.22% (n = 300,000) | AID 1663, 2009;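 active means mean replicate score, as percent of positive control, at or above 50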
Numbers without * were called inactive; / = not tested or not shown. The list is not random: actives were taken first. Their share in the collection is about 3.9%.

SMILES | SKKanGAS inh | TPT1 inhibitor | WT yeast gro inh | PHOSPHO1 block | Rtt109 HAT inh | Platelet DG rel
O=S(=O)(/N=C(/Nc1cccnc1Cl)c1ccccc1)c1ccccc1 | / | / | / | / | 3 | /
Cc1ccccc1-n1c(=O)c2ccccc2n(CC(=O)NCc2ccco2)c1=O | 0 | -3 | -5 | 18 | -1 | 4
CCN(CC)C(=S)SSC(=S)N(CC)CC | 6 | 2 | 87 | 89* | 150* | 3
O=S(=O)(NCC(c1cccnc1)N1CCN(Cc2ccccc2)CC1)c1cc(F)ccc1F (stereo not drawn) | 1 | -1 | / | 71* | -3 | -13
Cc1[nH]c2ccccc2c1Cc1n[nH]c(=S)n1C | 0 | -2 | -8 | -16 | -9 | -3
Cc1cc(C)nc(SCC(=O)Nc2ccc(S(=O)(=O)Nc3ncccn3)cc2)n1 | -13 | 0 | -11 | 8 | -12 | -8
Cc1ccc(C)c(C(=O)CSc2n[nH]c(-c3ccncc3)n2)c1 | 0 | -2 | -14 | 64* | 6 | -4
CCN(Cc1ccccc1)C(c1cccs1)c1nnnn1C1CCCCC1 (stereo not drawn) | -2 | -1 | 75* | -21 | 42 | -1
CCOc1ccccc1OCC(=O)Nc1ccc(S(=O)(=O)N(C)C)cc1 | -28 | 4 | 69* | 7 | 25 | 0
COc1cc(/C=C(\C#N)c2ccccn2)ccc1OCc1ccccc1 | -5 | -2 | -1 | 2 | -9 | 11
Cc1nc2sc3c(c2c(=O)[nH]1)CCCCC3 | -1 | -2 | / | -38 | -7 | 15
Cc1nnc2n1N=C(c1ccc(F)cc1F)CS2 | / | / | / | / | 0 | /
CCC(=O)Nc1c2c(nn1-c1ccc(F)cc1)CS(=O)(=O)C2 | 1 | 3 | / | -29 | -3 | 1
Clc1ccc2oc(-c3ccccc3)cc(=NCCCN3CCOCC3)c2c1 | / | / | 63* | -15 | 11 | /

High-throughput results: PubChem, several laboratories
